# Screening data as filed in PubChem.
# The list is not random: actives were taken first. Their share in the collection is about 7.4%.
# Rab9 promoter act: Rab9 promoter activation; Huh7 Rab9 promoter-luciferase reporter, luminescence, 24 h; Potency, µM (series often up to 9.22 µM), inactives show at the highest dose activation, negative = inhibition, usual class: activators; 2.8% of 320,000 active; note: % of control where 0% means no effect; nearly all actives have a fitted effect of over 60% in size
#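 Measured in stably transfected Huh7 cells bearing a Rab9 promoter–luciferase construct: 24 h compound treatment at 37 °C, followed by luminescence detection.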
# FLuc modulator: inhibits or activates purified firefly luciferase, miR-21 counter-screen. P08659. 6.9% of 360,000 active. Potency, µM (highest dose often 57.5 µM), without a hit: at the highest dose activity change, negative = inhibition, most hits filed as inhibitors. purified FLuc, Km substrates, luminescence inhibition;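 note: plate controls were vehicle for no effect and reference inhibitor for full effect; nearly all actives have a fitted effect of over 55% in size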
# Target sequence (P08659 whole entry, looked up): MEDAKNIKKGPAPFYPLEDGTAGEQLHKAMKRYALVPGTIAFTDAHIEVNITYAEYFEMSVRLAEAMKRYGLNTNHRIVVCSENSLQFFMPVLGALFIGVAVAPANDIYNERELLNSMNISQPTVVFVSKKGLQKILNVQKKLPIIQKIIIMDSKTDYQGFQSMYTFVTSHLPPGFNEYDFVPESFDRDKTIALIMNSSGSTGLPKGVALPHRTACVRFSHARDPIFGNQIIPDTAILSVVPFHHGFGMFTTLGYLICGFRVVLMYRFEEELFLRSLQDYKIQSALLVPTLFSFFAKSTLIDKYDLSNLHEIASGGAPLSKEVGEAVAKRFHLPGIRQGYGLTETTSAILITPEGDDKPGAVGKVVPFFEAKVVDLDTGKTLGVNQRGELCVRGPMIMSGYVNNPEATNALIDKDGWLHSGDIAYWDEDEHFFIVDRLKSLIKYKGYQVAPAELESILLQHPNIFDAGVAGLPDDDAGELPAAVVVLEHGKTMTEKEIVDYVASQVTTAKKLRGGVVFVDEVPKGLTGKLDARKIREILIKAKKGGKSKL
#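 Purified P. pyralis luciferase (10nM final) with 10uM D-luciferin and 10uM ATP (Km levels) in 50mM Tris acetate pH 7.5, 10mM Mg acetate, 0.01% Tween-20, 0.05% BSA; qHTS 6-point titration, ~60 µM downward; luminescence read.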
# Luc counter: counter-screen: inhibitors of Kinase-Glo firefly luciferase | Kinase-Glo luciferase, ATP luminescence, 8 min | Potency, µM (doses to about 38.3 µM), inactives show top-dose activity change, negative = inhibition, hits mostly inhibitors | 0.28% of 200,000 active; note: % is set by controls: 0 for no effect and ±100 for the full control effect; nearly all actives have a fitted effect of over 60% in size
#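 Inhibition of Kinase-Glo luciferase light generation was assessed at 10 uM ATP in pH 7.2 imidazole buffer, with luminescence measured after eight minutes at ambient temperature.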
# NPC1 prom act: activates the NPC1 promoter; Huh7 NPC1 promoter luciferase reporter, 24 h; Potency, µM (series often up to 9.22 µM), without a hit: at the top dose activation, actives largely listed as activators; 2.4% of 320,000 active; AID 485313; note: % of control where 0% means no effect; nearly all actives have a fitted effect of over 60% in size
#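 Stable NPC1-promoter luciferase Huh7 line; cpd (DMSO) 24 h, 37 °C, 5% CO2; Amplite luciferase reagent 10 min RT; luminescence readout. qHTS format.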
# ELG1 genotox: induces genotoxicity in HEK293T cells with luciferase-tagged ELG1. Potency, µM (doses to about 46 µM), for the others: at the top dose activity change, positive = activation, usual class: activators. HEK293T ELG1-luciferase reporter, luminescence, 16 h. 1.3% of 330,000 active. AID 504466; note: % of control where 0% means no effect; nearly all actives have a fitted effect of over 60% in size
#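 DMSO vehicle served as control against compound-treated ELG1-luciferase HEK293T cells; exposure lasted 16 hr at 37 °C and 5% CO2, followed by ONE-Glo luminescence detection after 30 min.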
# SMN2 splice enh: enhancers of SMN2 splice variant expression; 2.8% of 210,000 active; Potency, µM (titrated, usually from 46.1 µM), for the others: at the highest dose activity change, positive = activation, most hits filed as activators; HEK293 SMN2-luciferase splicing reporter, luminescence, 30-36 h; note: % of control where 0% means no effect; nearly all actives have a fitted effect of over 55% in size
#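 qHTS luciferase splicing reporter: luminescence rises when SMN2 exon 7 is included in transfected HEK293 cells. Compound exposure lasted 30-36 h at 37C, with 4.5 mM final sodium butyrate as control, followed by a ONE-Glo read.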
# * = called active by the depositor; ? = inconclusive; . = no result shown; [ ] = another dose, or the depositor's remark. Calls come from the whole dose curve; as a rule, active = well fitted curve in the direction sought with a large enough effect; inconclusive = small, poorly fitted or top-dose-only effect, or another doubt; inactive = no such curve, though single readings can be large; an effect the other way counts as inactive or inconclusive. Potency is the fitted concentration of half-maximal effect.
SMILES,Rab9 promoter act,FLuc modulator,Luc counter,NPC1 prom act,ELG1 genotox,SMN2 splice enh
Fc1ccc(-c2nnc(Cc3ccc(Cl)cc3)o2)cc1,26%,17µM*,.,?,?,.
Cc1ccc(CCNC(=O)NC(C)(C)C)cc1,?,?,2%,?,13%,3.5µM*
Cc1cccc(N2CCN(C(=O)C3CCCN(S(=O)(=O)c4ccc5c(c4)oc(=O)n5C)C3)CC2)c1C (centres undefined),.,-8%,.,.,.,-42%
COc1ccccc1C(=O)NCCC(=O)NCC(c1ccccc1)N(C)C (centres undefined),-2%,13µM*,.,2%,6%,.
O=C(NCCN1CCOCC1)Nc1ccc(Cl)cc1,-2%,-3%,1%,6%,-5%,7.1µM*
COc1cccc(-c2nc(-c3ccc(Br)o3)no2)c1,0.56µM*,0.67µM*,.,0.89µM*,?,.
Clc1ccc(-c2cc(CSc3ccccc3)on2)cc1,3.2µM*,2.4µM*,-3%,4.5µM*,?,13µM*
COc1nnc(-c2ccc(C)c(S(=O)(=O)NC(C)C)c2)c2ccccc12,0%,4%,.,-1%,-4%,.
O=C(Nc1nc(-c2cccc(Br)c2)cs1)Oc1ccccc1,20%,-2%,-3%,21%,10%,-10%
CC(=O)Nc1ccc(N=NC2C(=O)N(C(N)=S)N=C2C)cc1 (centres undefined),?,12µM*,.,?,?,.
Cc1ccc2sc(NC(=O)CSc3nc(C)cc(C)c3C#N)nc2c1,28%,3.8µM*,-1%,?,?,2.5µM*
C#CCOCCCC(=O)O,.,.,-3%[7.66 µM],.,.,-20%[9.22 µM]
Cc1cc(C)c(C(=O)CSc2n[nH]c(=O)n2C2CC2)cc1C,-1%,4%,-4%,0%,-4%,-29%
CCOC(=O)Cc1csc(NC(=O)Nc2ccc(C)cc2)n1,21%,3µM*,.,17%,0%,.
Cc1ccc(NC(=O)C2CCCN(C(=O)Nc3ccc(F)cc3)C2)cc1 (centres undefined),?,-3%,.,0%,16%,.
C[C@H](NC(=O)c1ccc(Cl)c(Cl)c1)c1ccc(-c2ccccc2)cc1,.,.,-9%[7.66 µM],.,.,1%[9.22 µM]
CCCC[C@]12Cc3cc(C#N)ccc3C(O1)c1c(cc(C)n(-c3ccccc3)c1=O)O2,0%[1.84 µM],-1%[11.5 µM],.,-3%[1.84 µM],.,.
CC(C)c1c(C(=O)N/N=C/c2ccncc2)nnn1-c1nonc1N,-4%,?,.,3%,0%,.
c1ccc2c(-n3ccnc3)nc(-c3ccoc3)nc2c1,.,.,0%,.,.,-9%
Cc1ccc(CCNC(c2ccc(F)cc2)c2nnc(-c3ccccc3Cl)o2)cc1 (centres undefined),.,-1%,.,.,.,-6%
Cc1cccc(C(=O)Nc2cccc(NC(=O)c3ccccc3)c2)c1,-3%,17µM*,.,10%,-2%,.
COc1cc2cc(C(=O)Nc3ccccc3)c(N)nc2cc1OC,-1%,12µM*,0%,2%,0%,-7%
CCN(c1ccccc1)S(=O)(=O)c1ccc(NC(=O)c2nc(SC(C)C)ncc2Cl)cc1,.,0%,.,.,.,-13%
Cc1cccc(-n2ncc(C(=O)NCc3ccc4c(c3)OCO4)c2C2CCN(C(=O)OC(C)(C)C)CC2)c1,.,5%,.,.,.,.
Cc1nc(N)sc1-c1csc(Nc2cccc(C(=O)O)c2)n1,15%,7.6µM*,.,17%,-7%,.
SMILES,Rab9 promoter act,FLuc modulator,Luc counter,NPC1 prom act,ELG1 genotox,SMN2 splice enh
CCc1ccc(C2=NN(C(C)=O)C(c3ccco3)C2)cc1 (centres undefined),1.8µM*,8.5µM*,?,3.5µM*,16µM*,13µM*
CCCN1C(=O)/C(=C\C=C2/Sc3ccccc3N2CC)SC1=S,-2%,-17%,-14%,-3%,-2%,-12%
COc1cc(NC(=O)N2CCC(CN3CCCC3)CC2)cc(OC)c1OC,.,-6%,.,.,.,.
C(=C\c1ccco1)/c1ccc2ccccc2n1,4µM*,1.2µM*,.,?,?,.
COC(=O)c1ccc(Cn2c(SCc3ccccc3F)nc3ccncc32)cc1,.,?,.,.,.,-4%
O=C(NCc1ccc(F)cc1)C1CCCN(C(=O)Nc2ccc(F)cc2)C1 (centres undefined),-5%,-2%,.,-5%,0%,.
Cc1nnc(N/N=C/c2ccc(-c3ccccc3F)o2)n1N,?,21µM*,.,28%,?,.
O=C(O)c1ccccc1C(=O)Nc1ccc(Oc2ccc3ccccc3c2)cc1,-3%,27µM*,-4%,-3%,3%,.
Cc1cccc(C2NC(=O)c3c(sc(C)c3C)N2)c1O (centres undefined),0%,?,-6%,16%,-1%,-2%
CS/C(N)=N/N=C/c1cc(Br)cc(Br)c1O,2%,27µM*,.,-1%,3%,.
CCCc1cc(=O)oc2cc(OCC(=O)Nc3cc(C)on3)ccc12,-2%,2%,1%,-3%,1%,-2%
O=S1(=O)CC/C(=N\Nc2ccccc2)c2ccsc21,-1%,?,1%,1%,7%,-11%
CCSc1ncc(Cl)c(C(=O)Nc2nc3ccc(Cl)cc3s2)n1,.,?,.,.,.,3%
N/C(=N\OC(=O)C(c1ccccc1)c1ccccc1)c1cccnc1,-2%,0%,0%,1%,1%,-6%
O=C(Nc1ccc(C(=O)O)cc1)/C(=C\c1ccc2c(c1)OCO2)NC(=O)c1ccc(Br)o1,0%,-12%,2%,-1%,4%,16%
CC(C)(C)c1ccc(C(=O)N2CCC(C(=O)NCc3ccco3)CC2)cc1,11%,-18%,-1%,10%,6%,2.5µM*
CCOc1ccc(S(=O)(=O)Nc2cccc(-c3ccc(N4CCC(C)CC4)nn3)c2)cc1,.,2.7µM*,.,.,.,.
O=C(Nc1ccsc1C(=O)O)c1ccc(Cl)cc1,4µM*,8.5µM*,.,2.8µM*,23µM*,.
Cc1cc(C(=O)O)ccc1N=Cc1c(O)ccc2ccccc12,-4%,0.76µM*,.,10%,1%,.
CCOC(=O)c1cccc(NC(=O)c2ccc3c(Cl)c4c(nc3c2)CCC4)c1,.,0.3µM*,.,.,.,8%
O=C(NCc1cccs1)Nc1ccc2c(c1)OCO2,3.5µM*,17µM*,-2%,?,?,14µM*
Cc1[nH][nH]c(=O)c1N=Nc1ccc(Cl)cc1,-8%,-12%,7%,-5%,-7%,-14%
N#CCCn1c(=O)c(CCc2ccccc2)nc2cnc(N3CCOCC3)nc21,.,.,-5%,.,.,-3%
COc1ccc(NC(=O)c2cccn(CC=C(C)C)c2=O)cc1,1.6µM*,17µM*,2%,?,6%,2%
CCCNC(=O)c1cccc(COc2ccccc2OC)c1,3.5µM*,5.4µM*,-1%,1.4µM*,?,14µM*
CCCN1C(=O)C(=O)c2cc(C)ccc21,.,.,.,.,18%,.
